Assay outcomes (PubChem BioAssay)
SRC1 inh: human NCOA1 inhibition | actives 0.12% (n = 360,000) | inhibition, % at 3.6 µM | Q15788 | HEK293 GAL4-SRC1 luciferase reporter, luminescence;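 active means inhibition above the campaign mean plus 3 SD, with each screening campaign given its own cutoff, cut at about 60% in these data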;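 further: 0% = DMSO treated cells and 100% = gossypol at 36 µM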
COUP-TFII inh: blocks human COUP-TFII nuclear receptor; P24468; HEK293T NGFI-A luciferase reporter, luminescence; inhibition, % at 8.6 µM; actives 0.7% (n = 370,000); AID 686940;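 active means inhibition above a per-plate cutoff, mean inhibition of test wells between control levels plus 3 SD, cut at about 38% in these data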;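 further: cells cotransfected with COUP-TFII expression vector driving the NGFI-A reporter; 0% = median of COUP-TF2 test wells and 100% = reporter-only cells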
SRC2 inh: inhibits human steroid receptor coactivator 2; actives 0.17% (n = 370,000); AID 651957; inhibition, % at 9 µM; Q15596; HEK293 GAL4-SRC2 luciferase reporter, luminescence;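 active means inhibition above the mean inhibition of all tested compounds plus 3 SD, set per campaign, cut at about 52% in these data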;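 further: 0% = DMSO treated cells and 100% = cells given Gossypol at 36 µM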
LRH-1 inv ag: inverse agonists of human LRH-1 (NR5A2); O00482; HEK293T StAR-luciferase reporter, LRH-1 transfected, 24 h; inhibition, % at 3.6 µM; actives 0.13% (n = 360,000); AID 602396;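 active means inhibition above the mean inhibition of all tested compounds plus 3 SD, cut at about 73% in these data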;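 further: 0% = DMSO wells and 100% = reporter-only cells lacking LRH-1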
Target sequence (O00482 whole entry, looked up): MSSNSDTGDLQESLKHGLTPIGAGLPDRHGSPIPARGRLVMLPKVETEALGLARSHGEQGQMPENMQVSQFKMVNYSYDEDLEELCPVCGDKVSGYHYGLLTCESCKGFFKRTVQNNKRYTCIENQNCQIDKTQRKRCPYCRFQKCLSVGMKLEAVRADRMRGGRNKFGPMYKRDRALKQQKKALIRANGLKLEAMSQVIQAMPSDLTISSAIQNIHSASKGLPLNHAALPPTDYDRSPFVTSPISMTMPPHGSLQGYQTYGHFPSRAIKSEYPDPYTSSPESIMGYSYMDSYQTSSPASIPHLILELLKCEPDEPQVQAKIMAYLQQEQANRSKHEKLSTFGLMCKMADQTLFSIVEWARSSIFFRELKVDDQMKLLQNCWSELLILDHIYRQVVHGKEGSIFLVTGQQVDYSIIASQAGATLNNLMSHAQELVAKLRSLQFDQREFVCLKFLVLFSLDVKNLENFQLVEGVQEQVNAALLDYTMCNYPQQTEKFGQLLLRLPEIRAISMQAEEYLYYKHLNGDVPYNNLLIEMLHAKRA
SRC3 inh: human NCOA3 inhibition; Q9Y6Q9; HEK293 GAL4-SRC3 luciferase reporter, luminescence; inhibition, % at 3.6 µM; actives 0.17% (n = 360,000);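 active means inhibition above a per-campaign cutoff, the mean of all compounds plus 3 SD, cut at about 60% in these data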;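 further: 0% = DMSO-treated cells and 100% = gossypol-treated cells at 36 µM; higher means less SRC3-driven luciferase light from the GAL4 reporter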
Gal4-VP16 ctr: VP16 inhibition counter-screen for COUP-TFII; actives 25% (n = 2,500); inhibition, % at 8.5 µM; shares compounds with COUP-TFII inh; HEK293 Gal4-VP16 luciferase reporter, luminescence; in the data active means inhibition above about 13%
NR2F2 inh conf: confirmation of human COUP-TFII (NR2F2) inhibitors; shares compounds with COUP-TFII inh; HEK293 NGFI-A luciferase reporter, luminescence; inhibition, % at 8.5 µM; actives 45% (n = 2,500);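 active means mean inhibition over three repeats above a set limit taken from the earlier primary screen, cut at about 38% in these data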;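 further: 100% = cells given the luciferase reporter alone without the COUP-TF2 vector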
Starred values were filed as active, the others as inactive. Hits are enriched below; roughly 0.81% of the tested compounds scored in any of these assays.

CO[C@H]([C@H](C)/C=C/N(C)C=O)[C@@H](C)C(=O)CC[C@H](C)[C@H](O)[C@H](C)[C@H]1OC(=O)/C=C/C(C)=C/C[C@H](O)C[C@@H]2C=CC[C@@H](C[C@H](OC)[C@@H](CO)[C@@H](OC)C[C@@H](OC)[C@@H]1C)O2 was read as COUP-TFII inh -6.3.
`CCCCCCCn1c2c(c(=N)c3ccccc31)CCC2` gave SRC1 inh 40.0, COUP-TFII inh 73.7*, SRC2 inh 9.4, LRH-1 inv ag 78.8*, SRC3 inh 63.5*, Gal4-VP16 ctr 25.2* and NR2F2 inh conf 74.8*.
O=C(Nc1ccc(N2CCN(C(=O)c3ccco3)CC2)c(Cl)c1)c1cc2ccccc2o1 was read as SRC1 inh 35.9, COUP-TFII inh 63.5*, SRC2 inh 44.9, LRH-1 inv ag 14.2, SRC3 inh 31.7, Gal4-VP16 ctr 5.2 and NR2F2 inh conf 51.2*.
N=c1c2c(n(Cc3ccc(Br)cc3)c3c1CCC3)CCCC2 was read as SRC1 inh 42.4, COUP-TFII inh 68.3*, SRC2 inh -19.3, LRH-1 inv ag 92.7*, SRC3 inh 74.8*, Gal4-VP16 ctr 24.3* and NR2F2 inh conf 60.6*.
For C=CCc1cccc2cc(C(=O)O)c(=O)oc12 the results were SRC1 inh -28.9, COUP-TFII inh 1.4, SRC2 inh -4.2, LRH-1 inv ag -14.9 and SRC3 inh 1.9.
For CCc1cccc(CC)c1NC(=O)CSc1nc2ccc(N3C(=O)C4C5C=CC(C5)C4C3=O)cc2s1 (centres undefined) the results were SRC1 inh 12.5, COUP-TFII inh 39.4*, SRC2 inh 2.8, LRH-1 inv ag -1.3, SRC3 inh 3.5, Gal4-VP16 ctr -5.7 and NR2F2 inh conf 17.1.
For COc1ccc(S[C@]2(C(=O)N3CCN(c4ncccn4)CC3)CC(=O)N(c3ccc4ccccc4c3)[C@@H]2c2ccc(OC)cc2)cc1 the results were COUP-TFII inh 1.7 and SRC2 inh -17.2.
Screening Cc1ccc(C(=O)N2CCC(Oc3cccnc3)CC2)c(C)c1 returned COUP-TFII inh -0.8 and SRC2 inh 6.3.
`COCc1cc(N2CCNC[C@H]2C)ccc1N1C[C@@H](C)O[C@@H](C)C1` gave COUP-TFII inh -0.7 and SRC2 inh -5.6.
`CCC(C)(C)c1ccc(Oc2ccc(N)cc2)cc1` gave SRC1 inh 68.2*, COUP-TFII inh 94.7*, SRC2 inh 90.7*, LRH-1 inv ag 68.8, SRC3 inh 76.8*, Gal4-VP16 ctr 91.2* and NR2F2 inh conf 97.9*.
Screening Cc1ccc(-n2c(SCC(=O)Nc3ccc(OCc4ccccc4)cc3)nnc2-c2ccco2)cc1 returned COUP-TFII inh 0.7 and SRC2 inh -25.2.
For COc1ccc(NC(=O)c2cc(CC(C)C)nc3ccccc23)cc1 the results were SRC1 inh 21.7, COUP-TFII inh 42.5*, SRC2 inh -29.1, LRH-1 inv ag -32.8, SRC3 inh -0.1, Gal4-VP16 ctr -6.0 and NR2F2 inh conf 22.0.
For CSCCCNC(=O)C1CCN(S(=O)(=O)c2ccc3[nH]c(=O)oc3c2)CC1 the results were COUP-TFII inh -5.8 and SRC2 inh 7.2.
Screening CCOc1ccc(-n2c(SCC(=O)Nc3cccc4ccccc34)nnc2-c2cccs2)cc1 returned COUP-TFII inh -11.5 and SRC2 inh -0.6.
Screening Cc1ccc(Cn2ccc(NC(=O)c3cc(-c4ccc(Cl)cc4)on3)n2)cc1 returned SRC1 inh 1.7, COUP-TFII inh -3.1, SRC2 inh -14.6, LRH-1 inv ag -11.3 and SRC3 inh 19.3.
For COc1ccc(C(C(=O)N(C)C2CCCC2)N(Cc2ccc(F)cc2)C(=O)c2csc(-c3ccccc3)n2)cc1OC (centres undefined) the results were COUP-TFII inh 12.8 and SRC2 inh 5.9.
For Cc1oc(-c2ccc(Cl)cc2)nc1CS(=O)CC(=O)NCCCN1CCN(Cc2ccccc2)CC1 (centres undefined) the results were SRC1 inh 35.2, COUP-TFII inh 61.9*, SRC2 inh 30.8, LRH-1 inv ag 34.1, SRC3 inh 31.5, Gal4-VP16 ctr 7.6 and NR2F2 inh conf 64.6*.
